# Data: PubChem BioAssay
# Assay: COS7 lysate on small-molecule microarray, probe aHis, 635 nm (AID 1123);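 further: z-score combines 667nm fluorescence intensity with signal-to-noise per printed compound spot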
# Conditions: COS7 cell lysate, fluorescence, higher = more signal
row,Compound,composite z-score
1,COc1ccc(CCN2C(=O)[C@@]3(c4ccc([N+](=O)[O-])cc4)CC(=O)N(CC45CC6CC(CC(C6)C4)C5)[C@@H]3c3ccc(CO)cc32)cc1,1.38
2,C=CCN1C(=O)[C@@]2(Cc3ccccc3)N=C(c3ccc(OCCCO)cc3)O[C@H]2c2ccccc21,2.83
3,CN1CCC(CCCO)=CC1C1CC1 (configuration not stated),0.238
4,CC(C)N1CC=CC23O[C@@H]4/C=C\CCCOC(=O)C4[C@H]2C(=O)N(CCCCCO)[C@@H]3C1=O (some centres not stated),-0.0414
5,COCCOC(=O)N1C(=O)[C@@]2(c3cc(C#CCC(C(=O)OC)C(=O)OC)ccc31)[C@H](C(=O)N1CCN(c3ncccn3)CC1)[C@H]1C(=O)O[C@H](c3ccccc3)[C@H](c3ccccc3)N1[C@@H]2c1ccc(O)cc1,1.48
6,CCC(=O)[C@]12O[C@@]3([C@@H]4C(=O)OCC[C@@H]41)N(Cc1ccccc1)C(C)=C(C(=O)OC)[C@@H](c1ccccc1)N3C2=O,-0.859
7,COC(=O)[C@@]1(Cc2ccc(OC)cc2)[C@H]2c3cc(C(=O)N(C)C)n(Cc4ccc(C)c(F)c4F)c3C[C@H]2CN1C(=O)c1ccccc1,1.41
8,COc1cc(CO)cc(I)c1O[C@H]1C=C(C(=O)NCCO)C[C@@H](NCCc2c[nH]c3ccccc23)[C@@H]1O,0.414
9,Cc1ccc(N2C(=O)c3ccccc3[C@](C)(C(=O)O)[C@@H]2c2ccc(CO)cc2)nc1,-0.471
10,COC(=O)[C@@]1(Cc2ccccc2)[C@H]2c3cc(C(=O)N4CCCC4)n(CCN4CNCC4=O)c3C[C@H]2CN1C(=O)c1ccccc1,3.04
11,CO[C@@H]1COC(=O)[C@H](C)NC(=O)CC=C[C@@H](C)[C@H](OC)COC(=O)[C@H](C)NC(=O)CC=C[C@H]1C,-0.466
12,C=C(COC)/C(=C/C[C@@H](OC(C)=O)c1cccc(OCCO)c1)c1cc(C(=O)OC)ccc1OC,-0.194
13,CCOC(=O)C[C@H]1[C@H](OC(=O)c2ccccc2-c2ccccc2)[C@@H](NC(=O)c2ccc(-c3ccccc3)cc2)c2cc(OCCCO)ccc2N1C(=O)Cc1ccc(OC)cc1,0.416
14,[N-]=[N+]=NCc1ccccc1C[C@]1(C(=O)N2CCCCC2)N=C(c2ccc(OCCCO)cc2)O[C@H]1c1ccccc1CN=[N+]=[N-],2.56
15,CO[C@H]1COC(=O)[C@@H](OCc2ccccc2)C=C[C@H](C)[C@@H](OC)COC(=O)[C@H](OCc2ccccc2)C=C[C@@H]1C,-0.838
16,COCCOC(=O)N1C(=O)[C@@]2(c3cc(C#CCNC(N)=O)ccc31)[C@H](c1ccc(OCCO)cc1)N1[C@H](c3ccccc3)[C@H](c3ccccc3)OC(=O)[C@H]1[C@@H]2C(=O)Nc1nc2ccccc2s1,0.447
17,CCOC(=O)C1=CC[C@@H](c2ccc(-c3ccc(OCc4ccccc4)cc3)c(OC)c2)N(S(=O)(=O)c2ccc(C)cc2)[C@H]1c1ccccc1,1.64
18,Cc1ccc(S[C@]2(C(=O)O)CC(=O)N(Cc3ccccc3)[C@@H]2c2ccc(CO)cc2)cc1,1.02
19,Cc1ccc(S[C@]2(C(=O)NC(C)C)CC(=O)N(Cc3cc(C(F)(F)F)cc(C(F)(F)F)c3)[C@@H]2c2ccc(CO)cc2I)cc1,1.31
20,CO[C@@H]1COC(=O)[C@H](COCc2ccccc2)NC(=O)CC=C[C@@H](C)[C@H](OC)COC(=O)[C@H](COCc2ccccc2)NC(=O)CC=C[C@H]1C,0.107
21,CCC1=C2CN(Cc3ccccc3Br)[C@@H]([C@@H](O)Cc3ccccc3)C2C=CCC1 (some centres not stated),1.01
22,COCCOC(=O)N1C(=O)[C@@]2(c3cc(C#CCC(C(=O)OC)C(=O)OC)ccc31)[C@H](c1ccccc1OCCO)N1[C@H](c3ccccc3)[C@H](c3ccccc3)OC(=O)[C@H]1[C@@H]2C(=O)N1CCCCCCC1,2.18
23,CO[C@@H]1COC(=O)[C@@H]2CCCN2C(=O)CC=C[C@@H](C)[C@H](OC)COC(=O)[C@@H]2CCCN2C(=O)CC=C[C@H]1C,-0.422
24,C=C(COC)/C(=C/C[C@H](OC(C)=O)c1ccc(OCCO)cc1)c1cnc2ccccc2c1,0.193
25,CC(=O)Nc1ccc([C@H]2[C@H](C)CC[C@H]3C(=O)N4[C@@H](CC[C@@H](C)[C@@H]4c4ccc(NC(C)=O)cc4)C(=O)N32)cc1,1.24
26,CN(C)CCCC[C@@H]1NC(=O)[C@@H]2C[C@H](C(=O)O)[C@H](c3ccc(O)cc3)N2C1=O,0.917
27,C[C@@H]1CC[C@H]2C(=O)N3[C@@H](CC[C@@H](C)[C@@H]3c3cccc(N4CCOCC4)c3)C(=O)N2[C@H]1c1cccc(Br)c1,0.425
